HT1080NT lethal: kills 2HG-producing HT-1080-NT fibrosarcoma cells; HT-1080-NT fibrosarcoma viability, CellTiter-Glo ATP luminescence, 48 h; Potency, µM (titrated, usually from 46.1 µM), for inactives: top-dose activity, negative = less viability, hits mostly cytotoxic; 360,000 compounds, 1.6% hits;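 also: NT is the 2HG producing partner of a matched IDH1 knockdown line; potency is read from the fitted curve at half-maximal effect; 0% = DMSO-treated cells and -100% = media-only wells without cells; nearly all actives have a fitted effect of over 55% in size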
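Toxicity toward the 2HG-producing NT line was scored as %Activity, normalised to DMSO and no-cell wells, from CellTiter-Glo luminescence after 48 hours' treatment.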
uPA surface inh: blocks generation of uPA at the cell surface | cell surface uPA generation assay, qHTS | Potency, µM (highest dose often 38.3 µM), inactives show top-dose activity change, negative = inhibition, actives largely listed as inhibitors | 330,000 compounds, 0.31% hits | AID 540303; active = well fitted inhibition curve with a large enough effect; inconclusive = small, poorly fitted or top-dose-only effect; inactive = no such curve, though single readings can be large or run the other way; tested in mouse RAW 264.7 cells; also: potency is read from the fitted curve at half-maximal effect; nearly all actives have a fitted effect of over 55% in size
TDP1 cell noCPT: qHTS for Inhibitors of human tyrosyl-DNA phosphodiesterase 1 (TDP1): qHTS in cells in absence of CPT | DT40 Tdp1-/- hTDP1 cells, no CPT, ATP luminescence, 48 h | 420,000 compounds, 15% hits | Potency, µM (highest dose often 46.2 µM), for inactives: top-dose activity change, negative = growth inhibition, usual class: inhibitors; also: potency is read from the fitted curve at half-maximal effect; nearly all actives have a fitted effect of over 55% in size
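Stably hTDP1-transfected Tdp1-null chicken DT40 cells were treated with library compounds minus camptothecin and grown for at least 48 hr at 37 °C, after which cellular ATP was quantified by luminescence.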
IL1B secr inh: inflammasome signaling inhibition, IL-1 beta readout; activity change, % at 57.5 µM; THP-1 LPS/ATP IL-1B secretion, AlphaLISA, 16 h; active compounds read low; 360,000 compounds, 4.7% hits; AID 743279; in the data active = activity change below about -50%; inconclusive = mostly about -30% to -49%
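Secreted IL-1B measured by AlphaLISA bead assay after 16 h compound exposure of THP-1 cells; compounds (final up to 57.5 uM) added 1 h before LPS (250 ng/mL) and ATP (1.25 mM) stimulation; lower signal means less secretion.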
DT40 TDP1 CPT: growth inhibition of DT40 Tdp1-/-;hTDP1 cells with camptothecin (screen for TDP1 inhibitors) | chicken DT40 Tdp1-/-;hTDP1 cells + 20 nM CPT, ATP luminescence, 48 h | Potency, µM (titrated, usually from 46.2 µM), without a hit: at the highest dose activity change, negative = growth inhibition, most hits filed as inhibitors | 420,000 compounds, 12% hits | AID 686979; also: potency is read from the fitted curve at half-maximal effect; nearly all actives have a fitted effect of over 55% in size
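Chicken DT40 Tdp1-/- cells stably complemented with human TDP1 were seeded at 400 cells/well in medium containing 20 nM camptothecin, exposed to pin-transferred compounds, and grown at 37 °C for at least 48 hr. Viability was read as ATP luminescence.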
HT1080 IDH1KD tx: kills HT-1080 cells with IDH1 knockdown; HT-1080 IDH1 knockdown viability, ATP luminescence, 48 h; Potency, µM (series often up to 46.1 µM), inactives show at the highest dose activity, negative = toxicity, hits mostly cytotoxic; 360,000 compounds, 2% hits; AID 686971;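 also: potency is read from the fitted curve at half-maximal effect; 0% = DMSO wells and -100% = cell-free medium wells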
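% activity derives from luminescence (CellTiter-Glo), normalised to DMSO and no-cell wells. HT-1080-IDH1KD cells, 750/well, had 48 h compound exposure at 37 °C.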
* hit, by the source's call; ? = inconclusive; / = no result given; ! = a repeat was not active; [ ] = another dose, or the depositor's remark. In the library only some 19% were active in any assay of this set; here they are far more common. Unless noted, calls follow the shape of the dose curve; as a rule, active = well fitted curve in the direction sought with a large enough effect; inconclusive = small, poorly fitted or top-dose-only effect, or another doubt; inactive = no such curve, though single readings can be large; an effect the other way counts as inactive or inconclusive. Unless noted, % is scaled to controls: 0 for no effect and ±100 for the full control effect.

SMILES	HT1080NT lethal	uPA surface inh	TDP1 cell noCPT	IL1B secr inh	DT40 TDP1 CPT	HT1080 IDH1KD tx
OCc1cc(C(O)CNCCCCCCOCCCCc2ccccc2)ccc1O (stereo not given)	16µM*	?	13µM*	-25	19µM*!	?
C=CCN1C(=O)NC(=O)/C(=C/c2ccc(OC)c(CSc3ccccn3)c2)C1=O	-1%	2%	?	19	?	0%
COc1ccc(Cn2c(N)c(C(=O)NCc3ccco3)c3nc4ccccc4nc32)cc1OC	?	-3%	6.5µM*	?	6.5µM*	?
CC12C(C(=O)O)C1(c1ccccc1)C2C(=O)O (stereo not given)	11%	4%	4%	19	6%	27%
COc1ccc2c3c1O[C@H]1[C@@H](O)C=C[C@H]4[C@@H](C2)NCC[C@@]341	/	/	?	/	-7%[92.5 µM]	/
COc1ccc(C(=O)C2CN(C)CC2c2ccc(Cl)cc2)cc1 (stereo not given)	0%	-23%	?	?	18µM*	-11%
O=C(NCCN1CCC(n2c(=O)[nH]c3ccccc32)CC1)c1ccc2ccccc2c1	-75%	/	?	/	23µM*	?
ClCCOCOCCCl	26%	9%	-9%	31	4%	10%
CCCCn1nnnc1C(c1ccnc2ccccc12)N1CCC2(CC1)C(=O)NCN2c1ccccc1 (stereo not given)	10%	/	?	-14	16µM*	-1%
Cc1cccc(OC(=O)N2CCOCC2)c1	3%	0%	-1%	6	-18%	2%
C=C(C)[C@H]1O[C@H]2CC[C@@]3(C)[C@@](O)(CC[C@H]4[C@@H]5OC(C)(C)[C@H]6C[C@@H]7C(=C)Cc8c(Cl)cc9[nH]c(c5c9c8[C@@]76O)[C@@]43C)[C@]23O[C@@H]3[C@H]1O	/	/	12µM*	/	?	/
CC(C)CNC(=O)c1c(N)n(Cc2ccco2)c2nc3ccccc3nc12	?	6%	?	-73*	?	?
OCC1OC(O)CC(O)C1O (stereo not given)	16%	9%	-4%	8	3%	14%
COc1ccc([C@@H](O)[C@@H](N)c2ccccc2)cc1	11%	1%	-15%	23	15%	15%
CCOC(=O)N1CCN(CC(O)COCCC23CC4CC(CC(C4)C2)C3)CC1 (stereo not given)	-25%	6%	29µM*	-4	12µM*	-18%
N#CC(C#N)=Cc1ccc(C=C(C#N)C#N)cc1	?	-3%	4.6µM*	-83*	3.7µM*	23µM*
O=[N+]([O-])c1cc(I)c(O)c(I)c1	/	/	?	/	8%	/
COc1ccccc1C1c2[nH]c3ccccc3c2C[C@H]2C(=O)N(C3CCN(Cc4ccccc4)CC3)CC(=O)N12 (stereo not given in full)	?	?	9.2µM*	-26	?	?
O=C(O)CN1C(=O)CN=C(c2ccccn2)c2cc(Cl)ccc21	-8%	-22%	-7%	39	-2%	-1%
Cc1ccc(N2Cc3ccccc3C2=N)cc1[N+](=O)[O-]	2%	-3%	-6%	10	8%	1%
CCCN(CC1CC1)CC(O)c1ccccc1 (stereo not given)	2%	-5%	18µM*	-2	16µM*	3%
Cn1c(=O)c2c(nc(-c3ccc(N(CCCl)CCCl)cc3)n2C)n(C)c1=O	-11%	-4%	26µM*	?	15µM*	-15%
Oc1ccc2c3c1O[C@H]1c4oc5ccccc5c4C[C@@]4(O)[C@@H](C2)N(CC2CC2)CC[C@]314	?	10%	?	-65*	?	?
CCN(CCO)CCn1c(Cc2ccccc2)nc2c1c(=O)n(C)c(=O)n2C	/	/	-14%	/	-10%	/
